# Test results as given in PubChem BioAssay (Tox21).
# Results filed as inconclusive are left out. Where a call stands in place of a potency, no number is given. Active and inactive are the calls of the source. Calls follow the shape of the dose curve; as a rule, active = well fitted cell-killing curve with a large enough effect in the repeat runs; inconclusive = weak or mixed curves, or effect the other way; inactive = no such curve, though single readings can be large or run the other way.
# Experiment: qHTS assay to identify small molecule antagonists of the progesterone receptor (PR) signaling pathway - cell viability counter screen (AID 1346798); also: nearly all actives have a fitted effect of over 50% in size
# Conditions: PR-UAS-bla HEK293T viability, CellTiter-Glo luminescence, 16 h; series mostly up to 92.4 µM
# How it was run: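 Counter screen for cytotoxicity: viability of PR-UAS-bla HEK293T cells was measured with CellTiter-Glo luminescence following 16 hr compound exposure in the presence of R5020.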
row,Compound,Potency
1,CCC(C)n1c(=O)[nH]c(C)c(Br)c1=O (centres undefined),inactive
2,CN1CCC(O)(c2ccc(F)cc2)C(C(=O)c2ccc(F)cc2)C1 (centres undefined),inactive
3,CC(=O)[C@H]1CC[C@H]2[C@@H]3CC[C@H]4C[C@H](O)CC[C@]4(C)[C@H]3C(=O)C[C@]12C,inactive
4,O=C(O)c1cccc(Cl)c1,inactive
5,O=NN1CCN(N=O)CC1,inactive
6,Nc1ccccc1Cl,inactive
7,CC1CCCCC1NC(=O)Nc1ccccc1 (centres undefined),inactive
8,CCOP(=O)(OCC)OP(=O)(OCC)OCC,inactive
9,COC(=O)c1c(C(F)F)nc(C(F)(F)F)c(C2=NCCS2)c1CC(C)C,inactive
10,CC(=O)Nc1cc([As](=O)(O)O)ccc1O,inactive
11,CCOP(=S)(OCC)SCSP(=S)(OCC)OCC,inactive
12,C[C@]12CC[C@H]3[C@@H](CCC4=CC(=O)CC[C@@]43C)[C@@H]1CC[C@@H]2C(=O)O,inactive
13,CCC(=O)c1ccccc1,inactive
14,C[C@@H]1CN(C2CCC(C#N)(c3ccc(F)cc3)CC2)CC[C@]1(C(=O)O)c1ccccc1 (some centres undefined),inactive
15,N#CCCC#N,inactive
16,CSc1ccc(C(=O)C(C)(C)N2CCOCC2)cc1,inactive
17,c1ccc(N2CCNCC2)cc1,inactive
18,CC(C)(C)OC(=O)c1ncn2c1[C@@H]1CCCN1C(=O)c1c(Br)cccc1-2,inactive
19,CC(N)=S,inactive
20,CCCCOC(=O)c1ccccc1N,inactive
21,COc1cc(C[C@@H](C)N)c(OC)cc1C,inactive
22,CNC(=O)Oc1ccccc1C1OCCO1,inactive
23,ClCC(Cl)(Cl)Cl,inactive
24,O=C(Cc1ccccc1)OCc1ccccc1,inactive
